Tb PGK inh: blocks T. brucei phosphoglycerate kinase; P07378; PGK/GAPDH coupled, Kinase-Glo luminescence, 60 min; Potency, µM (titrated, usually from 57.5 µM), for inactives: at the highest dose activity change, negative = inhibition, actives largely listed as inhibitors; hit rate 0.043% among 380,000; AID 602233; also: potency is read from the fitted curve at half-maximal effect; % is scaled to controls: 0 for no effect and ±100 for the full control effect; nearly all actives have a fitted effect of over 60% in size
Target sequence (P07378 whole entry, looked up): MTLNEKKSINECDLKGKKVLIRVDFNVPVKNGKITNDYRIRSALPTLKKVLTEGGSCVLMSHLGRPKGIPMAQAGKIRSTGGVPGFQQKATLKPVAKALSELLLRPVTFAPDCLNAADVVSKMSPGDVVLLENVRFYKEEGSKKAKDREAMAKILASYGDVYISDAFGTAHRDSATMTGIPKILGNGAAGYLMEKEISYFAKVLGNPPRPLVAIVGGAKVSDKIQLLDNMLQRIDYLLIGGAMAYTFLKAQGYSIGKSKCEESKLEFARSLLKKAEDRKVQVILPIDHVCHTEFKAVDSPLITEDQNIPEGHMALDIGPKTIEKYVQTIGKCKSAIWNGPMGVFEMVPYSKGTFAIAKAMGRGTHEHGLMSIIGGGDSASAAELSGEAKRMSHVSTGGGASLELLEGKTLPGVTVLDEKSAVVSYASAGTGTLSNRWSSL
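Luminescent ATP detection (Kinase-Glo Plus) follows a 60-minute room-temperature incubation, with wells lacking PGK as controls. Buffer: 100 mM TEA (pH 7.6), 5 mM MgCl2, 0.01% Tween-20. Coupling enzyme GAPDH (100 nM final) supplies unstable 1,3-BPG in-well.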
PI4K2A block: blocks human PI4K2A kinase activity | Q9BTU6 | purified PI4K2A, ADP-Glo luminescence, 1 h; hits give low values | activity change, negative = inhibition, % at 76.9 µM | hit rate 0.13% among 420,000; in the data active = activity change below about -50%; inconclusive = mostly about -30% to -49%;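 also: -100% = wells without enzyme as full effect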
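ADP-Glo luminescence measured ADP generated by PI4K2A enzyme (4 ug/mL before mixing) with 1.2 mM PI substrate (pre-mix) and 300 microM ATP (pre-mix). Tris pH7.5 buffer with MgCl2, Triton X-100; 1 h reaction at ambient temperature.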
GLS inhibitor: glutaminase GLS (human) inhibition | hit rate 0.21% among 410,000 | AID 624170 | Potency, µM (doses to about 45.5 µM), for the others: at the highest dose activity change, negative = inhibition, most hits filed as inhibitors | GLS enzymatic activity, qHTS titration; also: potency is read from the fitted curve at half-maximal effect; % is scaled to controls: 0 for no effect and ±100 for the full control effect
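Read-out is an Amplex red fluorescence increase coupled through glutamate oxidase and HRP, measured before and after 30 min room-temperature incubation. hKGA is in 45 mM KH2PO4 (pH 8.2) with 0.02% Tween-20; glutamine added as 1mM solution.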
PINK1 expr mod: modulators of PINK1 expression | PINK1 immunofluorescence, high-content cytometry, 24 h | hit rate 0.2% among 410,000 | AID 624263 | Potency, µM (series often up to 76.6 µM), inactives show at the top dose activation (PINK1 increase), usual class: activators; active = well fitted activation curve with a large enough effect; inconclusive = small, poorly fitted or top-dose-only effect; cell line not stated here; also: potency is read from the fitted curve at half-maximal effect; % of control where 0% means no effect; nearly all actives have a fitted effect of over 65% in size
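Stable cell line, 250 cells/well, 12 h attachment; compounds pinned at 5 concentrations, 24 h; CCCP control. Fixed with nuclear dye, primary antibodies 12 h at 10 degrees C, secondary plus cell stain; laser-scanning cytometer read.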
CCT chaperon mod: changes cytosolic chaperonin activity | purified chaperonin ATPase assay, HTRF ADP detection, 30 min | activity change, % (no concentration beside the values), hits read low | hit rate 0.3% among 360,000 | AID 651819; in the data active = activity change below about -30%; also: % is scaled to controls: 0 for no effect and ±100 for the full control effect
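We incubate TRiC, 40 or 20 nM final, with library compounds at 76 uM and 10 uM ATP for 30 min at 37 °C. ADP formed is detected with Transcreener HTRF reagents after 30 min at room temperature.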
Numbers without * were called inactive; [ ] = remark or other dose. Only some compounds are listed: those with a hit (about 0.78% of all), similar ones and a draw of the others. Unless noted, calls follow the shape of the dose curve; as a rule, active = well fitted curve in the direction sought with a large enough effect; inconclusive = small, poorly fitted or top-dose-only effect, or another doubt; inactive = no such curve, though single readings can be large; an effect the other way counts as inactive or inconclusive.

Screening CCOC(=O)Cn1c(=NC(=O)c2ccc([N+](=O)[O-])s2)sc2ccccc21 returned Tb PGK inh inactive, PI4K2A block 2.3, GLS inhibitor 0.0%, PINK1 expr mod 25.1µM* and CCT chaperon mod 1.5.
Screening CCCOc1c(Br)cc(C(=O)OCC(=O)NC(=O)c2cccn2C)cc1OC returned Tb PGK inh -8.9%, PI4K2A block -4.9, GLS inhibitor -3.3%, PINK1 expr mod 16.5% and CCT chaperon mod -46.5*.
`O=C(NCC1Cc2cccc(-c3cnccn3)c2O1)c1ccc2c(c1)OCCO2` (centres undefined) gave PINK1 expr mod 0.3%.
For COc1cc(CN2CCCC(n3cc(C(=O)N4CCCC4)nn3)C2)cc(OC)c1 (centres undefined) the results were PINK1 expr mod 0.9%.
`C/C(=N\Nc1nc(C(C)(C)C)cs1)c1ccc(O)cc1` gave Tb PGK inh -3.5%, PI4K2A block 0.0, GLS inhibitor 18.3%, PINK1 expr mod -1.5% and CCT chaperon mod -2.2.
CC(=O)Nc1cc(-c2nc3ccccc3s2)ccc1C was read as PI4K2A block -5.9, GLS inhibitor -2.1% and PINK1 expr mod 2.4%.
For Cc1ccc(-n2cnc3scc(-c4cccs4)c3c2=O)cc1 the results were Tb PGK inh -3.6%, PI4K2A block 8.8, GLS inhibitor 4.0%, PINK1 expr mod 0.1% and CCT chaperon mod -1.2.
For S=c1[nH]nc(-c2ccccn2)n1/N=C/c1ccccc1 the results were Tb PGK inh -2.5%, PI4K2A block -5.2, GLS inhibitor -10.1%, PINK1 expr mod -1.3% and CCT chaperon mod 2.5.
`CCCc1ccc(C(=O)O/N=C(\N)c2ccccn2)cc1` gave Tb PGK inh inconclusive, PI4K2A block -85.1*, GLS inhibitor 1.2%, PINK1 expr mod -2.2% and CCT chaperon mod 3.0.
Screening Cc1ccc(S(=O)(=O)Nc2ccc(O)c(Sc3ncn[nH]3)c2)cc1 returned Tb PGK inh -1.4%, PI4K2A block 1.9, GLS inhibitor 41.5%, PINK1 expr mod -3.2% and CCT chaperon mod -0.7.
`CC(C)OC(=O)Nc1ccc(Oc2c(F)c(F)c(F)c(F)c2F)cc1` gave Tb PGK inh 3.8%, PI4K2A block -6.4, GLS inhibitor 4.3%, PINK1 expr mod -0.3% and CCT chaperon mod -76.4*.
Screening CCCCCCN1CCN(C2CN(Cc3cn(Cc4cc(C)cc(C)c4)nn3)S(=O)(=O)C2)CC1 (centres undefined) returned PI4K2A block -5.9, GLS inhibitor -5.1%, PINK1 expr mod -1.1% and CCT chaperon mod -3.2.
Screening O=C(c1ccc(F)cc1)N1CCOCC1 returned Tb PGK inh -5.4%, PI4K2A block 1.6, GLS inhibitor -9.2%, PINK1 expr mod 1.3% and CCT chaperon mod 1.0.
CNC(=S)N1C2CCCC1CC(NC(=O)c1ccc(C)cc1)C2 (centres undefined) was read as Tb PGK inh 0.9%, PI4K2A block 1.7, GLS inhibitor 1.1%, PINK1 expr mod -1.5% and CCT chaperon mod -48.2*.
Screening CC(=O)O[C@]1(C(C)=O)CC[C@H]2[C@@H]3C[C@H](C)C4=CC(=O)CC[C@]4(C)[C@H]3CC[C@@]21C returned Tb PGK inh -2.5%, PI4K2A block 1.5, GLS inhibitor -6.1%, PINK1 expr mod 31.6µM* and CCT chaperon mod -2.0.
For OC(c1cccnc1)c1ccc2c(c1)CN(Cc1cn(-c3ccccc3)nc1-c1ccccc1)CCO2 (centres undefined) the results were PINK1 expr mod -0.1%.
`CCOc1ccc(CCNC(=O)C2CCC(=O)N2C2CCCCC2)cc1OCC` (centres undefined) gave Tb PGK inh -7.1%, PI4K2A block -0.2, GLS inhibitor -3.6%, PINK1 expr mod 3.98µM* and CCT chaperon mod -1.3.
COC(=O)\C(C(C)=O)=C(/C=C/C=C/C=C/N(C)C)N(C)C was read as Tb PGK inh inconclusive, PI4K2A block -13.3, GLS inhibitor 11.2µM*, PINK1 expr mod 9.9% and CCT chaperon mod 1.2.
CCN(CC)c1ccc(N=C2C=CC(=O)C=C2NC(C)=O)cc1 was read as Tb PGK inh -7.9%, PI4K2A block -19.3, GLS inhibitor 11.2µM*, PINK1 expr mod -0.5% and CCT chaperon mod 1.6.
COCC(=O)Nc1cc(C(=O)N2CCCCC2c2nccn2C)cc2nc(-c3ccccc3)n(C)c12 (centres undefined) was read as PINK1 expr mod -0.7%.
